Data reported in PubChem BioAssay (NCATS).
Inconclusive results are not listed. Unmarked numbers belong to inactive results. Calls of active or inactive are those of the source. The call rests on the fitted dose curve; in most records, active means well fitted cell-killing curve with a large enough effect; inconclusive means small, poorly fitted or top-dose-only effect; inactive means no such curve, though single readings can be large or run the other way.

Test: qHTS of pediatric cancer cell lines to identify multiple opportunities for drug repurposing: Primary screen for MG 63 (6-TG R) cells (AID 1347105); further: nearly all actives have a fitted effect of over 50% in size
Settings: MG 63 (6-TG R) viability, CellTiter-Glo, 48 h; series mostly up to 46 µM; activity change, negative = cytotoxic: at the top concentration
Text: Drug repurposing or repositioning has been offered as a strategy for drug development in oncology programs. This approach has special potential for childhood cancers and other rare or orphan diseases, where the expected return on new drug development has been a disincentive to pharmaceuticals. […] In this project we exploit the poly-pharmacology of drugs to discover new indications via phenotypic screening of a panel of 19 well-characterized cell lines derived from solid tumors seen in children and adolescents. The goal is to identify approved drugs with previously unrecognized anticancer properties that has the potential to reveal new mechanisms and biological processes involved in carcinogenesis or drug resistance. We employed a titration-based paradigm (quantitative high-throughput screening or qHTS), where all compounds were tested at multiple concentrations for their effect on cell viability. Concentration-response curves (CRCs) were derived directly from the primary screen, and both potency and efficacy values were used to identify compounds with robust bioactivity profiles. We screened the NIH Chemical Genomics Center (NCGC) Pharmaceutical Collection (NPC) and Mechanism Interrogation Plate (MIPE) small molecule collections of approved and investigational compounds against these cell lines; and measured metabolically active cells after 48 hours of compound treatment as a proxy for cell viability. […] Assay Submitter: Nathalia J. Martinez, National Center for Advancing Translational Sciences, National Institutes of Health, Rockville, MD, USA; email: natalia.martinez@nih.gov Shen, M et al. Quantitative high-throughput phenotypic screening of pediatric cancer cell lines identifies multiple opportunities for drug repurposing. Oncotarget 2017 Dec 19;9(4):4758-4772. PMID 29435139.
The cells were obtained from University of North Carolina (UNC), Pediatric Preclinical Testing Program (PPT), and Coriell Institute (CI). qHTS cell viability assay: Cells were assayed in growth media at a density of 500-1,000 cells/well. Five microliters of cells were dispensed into 1,536-well, white, solid-bottom, TC-treated plates (Greiner Bio One) using a multidrop dispenser and incubated at 37 degrees C, 5% CO2, under a humidified atmosphere for 5 hours. Twenty-three nanoliters of compounds and controls (neutral control DMSO or positive control bortezomib at final concentration of 2.3 µM) were subsequently transferred by Kalypsys pintool. For primary screens, the MIPE collection was tested at 11-point dilutions (final concentrations range from 0.78 nM to 46 µM) and the NPC collection at 8-point dilutions (final concentrations range from 0.59 nM to 46 µM). Compounds tested in follow-up screens were assayed at 11-point dilutions. Cells were incubated for 48 hours, followed by addition of 3 µL of CellTiter-Glo (Promega). After a 15 min incubation at room temperature, samples were analyzed for luminescence intensity using a ViewLux High-throughput CCD imager equipped with clear filters.
On the % scale 0 is the no-effect control and ±100 the full control effect; potency means the concentration at half of the fitted maximal effect.

Row | SMILES | activity change, negative = cytotoxic | Potency
1 | NS(=O)(=O)c1cc(C(=O)NN2C[C@H]3[C@H]4CCC(C4)[C@H]3C2)ccc1Cl | -2.74% | –
2 | CN1Cc2cc(C(=O)N3CCC(C4CCNCC4)CC3)ccc2NC(CC(=O)O)C1=O (stereo not given) | -1.49% | –
3 | CCOC(=O)Oc1ccc(CCNC(=O)[C@H](CCSC)NC(C)=O)cc1OC(=O)OCC | -0.765% | –
4 | CCCCC(CC)COC(=O)c1ccccc1C(=O)O (stereo not given) | 13.7% [at 92.7 µM] | –
5 | CCCCCCCCCCCCCC[N+](C)(C)C | – | 26.6 µM (active)
6 | CC(=O)Nc1c(I)c(NC(C)=O)c(I)c(C(=O)O)c1I | -6.85% | –
7 | CN1CC(=O)N2[C@H](c3ccc4c(c3)OCO4)c3[nH]c4ccccc4c3C[C@@H]2C1=O | -10.7% | –
8 | CC(=O)O[C@H]1CC[C@@]2(C)C(=CC[C@@H]3[C@@H]2CC[C@]2(C)C(C(C)=O)=CC[C@@H]32)C1 | -15.2% | –
9 | CC[N+](CC)(CC)CCOC(=O)C(C1CCCC1)C1CCCC1 | -16.7% | –
10 | C=CCNc1nc(NCC=C)nc(N2CCN(C(c3ccc(F)cc3)c3ccc(F)cc3)CC2)n1 | 3.98% | –
11 | O=C(CCCCCCCCC#CI)Oc1ccccc1 | 0.106% | –
12 | CC1CN(c2cc3c(cc2F)c(=O)c(C(=O)O)cn3-c2ccc(F)cc2F)CCN1 (stereo not given) | 29.5% [at 4.84 µM] | –
13 | Cc1onc(-c2c(Cl)cccc2Cl)c1C(=O)Cl | -11.9% | –
14 | CNC(=O)c1c(I)c(NC(C)=O)c(I)c(C(=O)O)c1I | -22.3% | –
15 | O=[N+]([O-])c1cncn1CCN1CCOCC1 | 48.6% | –
16 | C#Cc1ccc(-c2ccccc2F)cc1 | -3.15% | –
17 | COc1ccc(-n2nc(CCC(=O)N(C)O)cc2-c2ccc(Cl)cc2)cc1 | -17.5% | –
18 | CC(C)NC(=O)c1ccc(C=O)cc1 | 2.68% | –
19 | COC(=O)C1=C(C)NC(C)=C(C(=O)OCCc2ccc(N3CCN(C(c4ccccc4)c4ccccc4)CC3)cc2)C1c1cccc([N+](=O)[O-])c1 (stereo not given) | -6.09% | –
20 | CO[C@@H]1[C@@H](O[C@@H]2O[C@H](C)[C@@H](O[C@H]3C[C@@](C)(O)[C@@H](O)[C@H](C)O3)[C@H](N(C)C)[C@H]2O)[C@@H](CC=O)C[C@@H](C)[C@@H](O[C@@H]2CC[C@H](N(C)C)[C@@H](C)O2)/C=C/C=C/C[C@@H](C)OC(=O)C[C@H]1OC(C)=O | 18.7% | –

Row | SMILES | activity change, negative = cytotoxic | Potency
21 | CN1CCCN=C1/C=C/c1cccs1 | -19.2% | –
22 | COC(=O)c1c(Cl)c(Cl)c(C(=O)OC)c(Cl)c1Cl | -12.1% [at 92.7 µM] | –
23 | C[N+](C)(CCOc1ccccc1)Cc1cccs1 | -29% | –
24 | N#C/C(=C1/SC[C@@H](c2ccc(Cl)cc2Cl)S1)n1ccnc1 | -4.46% | –
25 | Cc1cc2nc3ccc(=[N+](C)C)cc-3sc2cc1N | – | 13.3 µM (active)
26 | O=C1Nc2cc(Cl)ccc2Oc2ccccc21 | -42.7% | –
27 | Cc1ccc(Cl)c(OCC(O)CNC(C)(C)C)c1 (stereo not given) | 0.605% | –
28 | Cc1cc(O)c(C)c(C)c1O | -4.68% | –
29 | CO/N=C(/C(=O)N[C@@H]1C(=O)N2C(C(=O)[O-])=C(C[n+]3ccn4ncccc43)CS[C@H]12)c1nsc(N)n1 | -1.24% | –
30 | c1ccc2c(c1)CCc1ccccc1N2 | 0.0912% | –
31 | CCCCCN(CCCOC)C(=O)C(CCC(=O)O)NC(=O)c1ccc(Cl)c(Cl)c1 (stereo not given) | -29.3% | –
32 | N#CSCC(=O)O | -9.39% | –
33 | Cc1cccc(C)c1NC(=O)c1cc(S(N)(=O)=O)c(Cl)cc1O | -21.2% | –
34 | O=C(Nc1ccc(S(=O)(=O)N2CCOCC2)cc1)c1cc(Cl)ccc1NS(=O)(=O)c1ccc(Cl)s1 | -8.92% | –
35 | Cc1ccc(C(=O)Oc2ccc(C(O)CNC(C)(C)C)cc2OC(=O)c2ccc(C)cc2)cc1 (stereo not given) | 1.71% | –
36 | CC[N+]1(CC)CCC(=C(c2ccccc2)c2ccccc2)C1C (stereo not given) | -12.5% | –
37 | Cc1ccccc1N1CCN(CCc2nnc3n2CCCC3)CC1 | -30% | –
38 | O=C(O)Cc1ccc(OCCNC[C@H](O)c2ccccc2)cc1 | -21.5% | –
39 | C=CC[N+]1([C@H]2C[C@H]3[C@@H]4CC[C@H]5C[C@H](OC(C)=O)[C@@H](N6CCCCC6)C[C@]5(C)[C@H]4CC[C@]3(C)[C@H]2OC(=O)CC)CCCCC1 | 8.04% | –
40 | CO/N=C(/C(=O)N[C@@H]1C(=O)N2C(C(=O)O)=C(Cn3nnc(C)n3)CS[C@H]12)c1csc(N)n1 | 2.83% | –
